Compound activity as filed in PubChem BioAssay.
SW480 rereplic: A quantitative high throughput screen for small molecules that induce DNA re-replication in SW480 colon adenocarcinoma cells. Potency, µM (highest dose often 46.1 µM), inactives show at the highest dose re-replication activation, hits mostly activators. SW480 DNA re-replication, Hoechst DNA content imaging, 48 h. 340,000 compounds, 1.8% hits; further: potency means the concentration at half of the fitted maximal effect; % of control where 0% means no effect; nearly all actives have a fitted effect of over 55% in size
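Cells (250 per well) received 23 nL compound or DMSO by pin tool and were kept 48 hr at 37 C, 5% CO2. Nuclei were then stained with Hoechst for 40 min and scanned for DNA content.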
IL-1B inflam inh: qHTS for Inhibitors of Inflammasome Signaling: IL-1-beta AlphaLISA Primary Screen; 360,000 compounds, 4.7% hits; THP-1 LPS/ATP IL-1B secretion, AlphaLISA, 16 h; hits give low values; activity change, % at 57.5 µM; in the data active means activity change below about -50%; inconclusive means mostly about -30% to -49%; further: on the % scale 0 is the no-effect control and ±100 the full control effect
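Secreted IL-1B measured by AlphaLISA bead assay after 16 h compound exposure of THP-1 cells; compounds (final up to 57.5 uM) added 1 h before LPS (250 ng/mL) and ATP (1.25 mM) stimulation; lower signal means less secretion.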
MCF10A rerep: A quantitative high throughput screen for small molecules that induce DNA re-replication in MCF 10a normal breast cells; MCF 10A DNA re-replication, Hoechst nuclear intensity, 48 h; Potency, µM (doses to about 46.1 µM), for inactives: at the top dose activity, positive = re-replication, hits mostly activators; 350,000 compounds, 2.9% hits; AID 624296, 2012; further: potency means the concentration at half of the fitted maximal effect; % of control where 0% means no effect; nearly all actives have a fitted effect of over 50% in size
VP16 counter: VP16 counterscreen qHTS for inhibitors of ROR gamma transcriptional activity; Potency, µM (top dose mostly 53.6 µM), for inactives: at the highest dose activity, negative = inhibition, actives largely listed as inhibitors; Drosophila S2 Gal4-VP16 UAS-luciferase, luminescence, 20 h; AID 2546, 2010; 310,000 compounds, 3.5% hits;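 further: Gal4-VP16 expression switched on by copper sulfate through the metallothionein promoter; potency means the concentration at half of the fitted maximal effect; on the % scale 0 is the no-effect control and ±100 the full control effect; nearly all actives have a fitted effect of over 50% in size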
RORg inh: qHTS for inhibitors of ROR gamma transcriptional activity; Nuclear receptor ROR-gamma (Mus musculus), P51450; Drosophila S2 Gal4-RORgamma UAS-luciferase reporter, 20 h; Potency, µM (titrated, usually from 53.6 µM), for inactives: top-dose activity change, negative = inhibition, usual class: inhibitors; 310,000 compounds, 5.4% hits; further: potency means the concentration at half of the fitted maximal effect; on the % scale 0 is the no-effect control and ±100 the full control effect; nearly all actives have a fitted effect of over 60% in size
Target sequence (P51450 whole entry, looked up, the tested form may be a part): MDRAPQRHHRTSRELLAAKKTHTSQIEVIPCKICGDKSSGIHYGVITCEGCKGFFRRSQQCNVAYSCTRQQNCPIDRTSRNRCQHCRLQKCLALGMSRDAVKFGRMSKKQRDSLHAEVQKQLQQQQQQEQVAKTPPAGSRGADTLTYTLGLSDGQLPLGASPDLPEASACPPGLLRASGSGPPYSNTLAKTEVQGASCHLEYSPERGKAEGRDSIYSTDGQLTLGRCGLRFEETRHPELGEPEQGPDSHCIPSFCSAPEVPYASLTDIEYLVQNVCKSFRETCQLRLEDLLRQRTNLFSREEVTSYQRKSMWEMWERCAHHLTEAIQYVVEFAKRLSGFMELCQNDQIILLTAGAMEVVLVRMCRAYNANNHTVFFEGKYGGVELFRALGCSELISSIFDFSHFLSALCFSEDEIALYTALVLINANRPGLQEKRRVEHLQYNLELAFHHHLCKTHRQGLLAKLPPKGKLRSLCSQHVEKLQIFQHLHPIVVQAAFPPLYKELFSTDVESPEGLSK
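Luciferase reporter read in Schneider cells carrying Gal4-RORγ (mouse) and UAS-Photinus luciferase; cells given compound 1 h before 700 uM copper sulfate induction, then incubated 20 h at ambient temperature.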
* marks the source's active call; other numbers are inactive results; ! = not active in a repeat; [ ] = another dose, or the depositor's remark. Hits are enriched below; roughly 11% of the tested compounds scored in any of these assays. Unless noted, the call rests on the fitted dose curve; in most records, active means well fitted curve in the direction sought with a large enough effect; inconclusive means small, poorly fitted or top-dose-only effect, or another doubt; inactive means no such curve, though single readings can be large; an effect the other way counts as inactive or inconclusive.

Screening Cc1nc2c(-c3ccc(F)cc3)cnn2c(N)c1-c1ccc(F)cc1 returned SW480 rereplic 24.8%, IL-1B inflam inh -67.0*, MCF10A rerep 5.1%, VP16 counter -13.6% and RORg inh -26.5%.
CC(C)(C)c1cc[n+](C2=C([O-])c3ccccc3C(=O)/C2=N\S(=O)(=O)c2cccs2)cc1 was read as SW480 rereplic inconclusive, IL-1B inflam inh -87.8*, MCF10A rerep inconclusive, VP16 counter 8.91µM* and RORg inh 11.2µM*.
For c1ccc(C[C@H]2CN=C(Nc3ccccc3)N2CC2CCCC2)cc1 the results were IL-1B inflam inh -69.5*.
`O=C(Nc1cccc(F)c1)N1CCCC2(CCN(C(=O)c3ccncc3)CC2)C1` gave VP16 counter 4.2% and RORg inh 12.9%.
For COc1cc(/C=C2/CCc3ccccc3C2=O)cc(OC)c1OC the results were SW480 rereplic inconclusive, IL-1B inflam inh -99.0*, MCF10A rerep 18.4µM*, VP16 counter -5.4% and RORg inh -6.5%.
`O=C(CCN1C(=O)/C(=C\c2cccc(Br)c2)SC1=S)NCCCN1CCOCC1` gave SW480 rereplic 0.7%, IL-1B inflam inh -19.6, MCF10A rerep 3.8%, VP16 counter -1.3% and RORg inh -20.8%.
Screening Cc1c(C(=O)OC/C(O)=C(\C#N)c2nc3ccccc3[nH]2)oc2ccc(Br)cc12 returned SW480 rereplic 1.9%, IL-1B inflam inh 34.0, MCF10A rerep 9.6%, VP16 counter -4.1% and RORg inh -20.5%.
`O=C(COc1cccc(Br)c1)N/N=C/c1ccc2c(c1)OCCO2` gave IL-1B inflam inh -15.4.
For COc1ccc(OC(F)(F)F)cc1CC1(C)C(=O)Nc2ccc(S(=O)(=O)NC3CCCCC3)cc21 (stereo not given) the results were IL-1B inflam inh -21.5.
`O=C(CCN1C(=O)NC2(CCCC2)C1=O)Nc1ccc(-c2nc3ccccc3s2)cc1` gave SW480 rereplic 16.4µM*, IL-1B inflam inh 0.0 and MCF10A rerep 23.1µM*.
Screening Cc1ccc(/C=N/NC(=O)CCCOc2ccc(Cl)cc2Cl)cc1[N+](=O)[O-] returned SW480 rereplic -2.5%, IL-1B inflam inh -0.3, MCF10A rerep inconclusive, VP16 counter -3.4% and RORg inh 3.7%.
Screening Cc1ccc(CNC(=O)c2cc3c(=O)n4ccccc4nc3n(Cc3ccco3)c2=N)cc1 returned SW480 rereplic 15.8µM*, IL-1B inflam inh -93.9*, MCF10A rerep 7.94µM*, VP16 counter 2.82µM* and RORg inh 3.16µM*.
CC1CN(c2nc3ccccc3cc2-c2ccccc2)CC(C)O1 (stereo not given) was read as SW480 rereplic -1.4%, IL-1B inflam inh 34.2, MCF10A rerep 20.6µM*, VP16 counter -1.9% and RORg inh -13.0%.
`CC(C)(C)c1cc(/C=N/NC(=O)C[n+]2ccccc2)cc(C(C)(C)C)c1O` gave SW480 rereplic -2.4%, IL-1B inflam inh -9.9, MCF10A rerep -12.5%, VP16 counter 10.8% and RORg inh 6.1%.
Screening CCCCC(=O)N(C)c1c(CC)nc2c(OCCC3CCCCC3)cccn12 returned IL-1B inflam inh -67.8*.
`O=C(Nc1ccc(S(=O)(=O)N2CCCC2)cc1)c1ccc(CN2CCc3ccccc3C2)cc1` gave SW480 rereplic 20.8%, IL-1B inflam inh -2.4, MCF10A rerep inconclusive, VP16 counter 1.41µM* and RORg inh 5.62µM*.
Cc1nn(Cc2ccccc2Cl)c(C)c1NC(=O)c1cc(-c2ccc(F)cc2)on1 was read as SW480 rereplic -4.2%, IL-1B inflam inh 20.1, MCF10A rerep 4.11µM*, VP16 counter inconclusive and RORg inh 17.6%.
For Cc1ccc(OCCOCCNC(C)C)c(Br)c1 the results were SW480 rereplic 8.1%, IL-1B inflam inh -58.2*, MCF10A rerep inconclusive, VP16 counter -17.0% and RORg inh -34.3%.
Cc1cccc2nc(-c3ccco3)c(Nc3ccccc3)n12 was read as SW480 rereplic 1.1%, IL-1B inflam inh 22.2, MCF10A rerep -1.4%, VP16 counter 4.1% and RORg inh -23.3%.
O=C(NCCc1ccccc1)C1CCN(Cc2cccc3ccccc23)CC1 was read as SW480 rereplic 5.2%, IL-1B inflam inh -51.1* and MCF10A rerep 0.9%.
For Cn1c(SCC(=O)NCC2CCCO2)ncc(C(=O)Nc2ccc(F)cc2)c1=O (stereo not given) the results were SW480 rereplic 1.9%, IL-1B inflam inh -0.5 and MCF10A rerep 24.7%.
Screening COc1ccc(NC(=O)CN(C)C(=O)c2ccc(S(=O)(=O)Nc3ccccc3F)cc2)cc1 returned SW480 rereplic -72.7%, IL-1B inflam inh 4.0 and MCF10A rerep 2.5%.
Screening COCCN(Cc1cc2cc3c(cc2nc1Cl)OCO3)C(=O)Nc1ccccc1OC returned SW480 rereplic 0.0%, IL-1B inflam inh -25.9, MCF10A rerep -25.2%, VP16 counter -6.7% and RORg inh 6.4%.
For Cc1ccc(C(=O)c2ccc(C)cc2)cc1 the results were SW480 rereplic -1.2%, IL-1B inflam inh -25.4, MCF10A rerep -1.1%, VP16 counter -25.4% and RORg inh inconclusive.
For CCC(C)c1ccccc1N1CC(C(=O)N2CCN(S(=O)(=O)c3cccc([N+](=O)[O-])c3)CC2)CC1=O (stereo not given) the results were SW480 rereplic inconclusive, IL-1B inflam inh -7.5 and MCF10A rerep -5.1%.
Screening C=CC(=O)Nc1cccc(Oc2cc(Cl)nc3[nH]ccc23)c1 returned SW480 rereplic inconclusive, IL-1B inflam inh -72.5* and MCF10A rerep inconclusive.
For C[C@H]1CN([C@@H](C)CO)C(=O)CCCn2nncc2CO[C@@H]1CN(C)C(=O)c1ccncc1 the results were IL-1B inflam inh -17.4.
Screening O=C(CN1C(=O)c2cccnc2Oc2ccc(Cl)cc21)NC1CCCCC1 returned SW480 rereplic 1.0%, IL-1B inflam inh -3.7, MCF10A rerep -3.9%, VP16 counter -4.7% and RORg inh 8.0%.
O=C(N/N=C/C(Br)=C/c1ccccc1)c1cccnc1 was read as SW480 rereplic inconclusive, IL-1B inflam inh -94.8*, MCF10A rerep inconclusive, VP16 counter 1.6% and RORg inh inconclusive.
For COc1ccc(CN2CCC(C(=O)c3ccc(Cl)cc3)CC2)cc1 the results were SW480 rereplic 6.8%, IL-1B inflam inh -26.9, MCF10A rerep 13.9%, VP16 counter -8.8% and RORg inh 23.1%[1.91 µM].
